# Source: PubChem BioAssay (NCATS)
# Inconclusive results are not listed. Activity calls are given as the source filed them. Unless noted, the call rests on the fitted dose curve.
# Assay: Primary qHTS for inhibitors of MERS-S pseudo-typed particle cell entry (AID 1479149); further: nearly all actives have a fitted effect of over 60% in size; on activity change, negative = inhibition: on the % scale 0 is the no-effect control and ±100 the full control effect
# Conditions: MERS-S pseudotyped particle entry, luciferase; series mostly up to 57.1 µM; activity change, negative = inhibition: at the top concentration
SMILES,outcome,"activity change, negative = inhibition"
N#C[C@H]1C[C@H]2C[C@@H]2N1C(=O)[C@@H](N)C12CC3CC(CC(O)(C3)C1)C2,inactive,–
CC(=O)OCC1=C(C(=O)O)N2C(=O)[C@@H](NC(=O)Cc3cccs3)[C@H]2SC1,–,-74.6% (inactive)
C/C(=C(\CCO)SS/C(CCO)=C(\C)N(C=O)Cc1cnc(C)nc1N)N(C=O)Cc1cnc(C)nc1N,inactive,–
CCCCCCCN(CC)CCCC(O)c1ccc(NS(C)(=O)=O)cc1 (stereo not drawn),inactive,–
O=C(CCOCCOCCOCCOCCC(=O)Nc1c(I)cc(I)c(C(=O)O)c1I)Nc1c(I)cc(I)c(C(=O)O)c1I,inactive,–
CCC(=O)c1c(O)cc(O)cc1O,inactive,–
CN(CC1(C)CCCO1)S(=O)(=O)c1ccc(Cl)c(S(N)(=O)=O)c1 (stereo not drawn),–,-17.9% (inactive)
CC(C)=CCC1C(=O)N(c2ccccc2)N(c2ccccc2)C1=O,inactive,–
COCC(=O)Nc1c(I)c(C(=O)NCC(O)CO)c(I)c(C(=O)N(C)CC(O)CO)c1I (stereo not drawn),inactive,–
COC(=O)C1=C(C)NC(C)=C(C(=O)OCCc2ccc(N3CCN(C(c4ccccc4)c4ccccc4)CC3)cc2)C1c1cccc([N+](=O)[O-])c1 (stereo not drawn),inactive,–
NCC(=O)CCC(=O)O,–,-28% (inactive)
CCCCCCCCCCCCCCCCO,inactive,–
C[C@]12CC[C@H]3[C@@H](CCC4=CC(=O)CC[C@@H]43)[C@@H]1CC[C@@H]2OC(=O)CCc1ccco1,inactive,–

# Assay: Primary qHTS for Vero E6 cytotoxicity: counterscreen for inhibitors of SARS-S pseudo-typed particle cell entry (AID 1479150); on activity change, negative = cytotoxicity: on the % scale 0 is the no-effect control and ±100 the full control effect
# Conditions: cell viability; series mostly up to 57.1 µM; activity change, negative = cytotoxicity: at the top concentration
SMILES,outcome,"activity change, negative = cytotoxicity"
COc1ccc2cccc(CCNC(C)=O)c2c1,inactive,–
CCOP(=S)(OCC)Oc1ccc2c(C)c(Cl)c(=O)oc2c1,inactive,–
NNC(=O)c1ccncc1,–,-10.6% (inactive)
Cc1ccccc1C(=O)N1CC/C(=N\OS(=O)(=O)O)c2ccc(Cl)cc21,–,4.3% (inactive)
CN1C(=O)OC(C)(C)C1=O,–,-8.62% (inactive)
CCOc1cc(OCC)c(C(=O)CCC(=O)O)cc1OCC,–,-0.854% (inactive)
COc1ccc(C2C(=O)c3ccccc3C2=O)cc1,–,2.83% (inactive)
NC(=O)NC(=O)Cc1ccccc1,inactive,–
CC(C)(C)NCC(O)COc1cccc2c1C[C@H](O)[C@H](O)C2 (stereo partly drawn),–,-2.37% (inactive)
O=C(O)CCCCCCCC(=O)O,inactive,–
COc1ccc(C2CNC(=O)C2)cc1OC1CCCC1 (stereo not drawn),inactive,–
OCCOCCN1CCN(C2=Nc3ccccc3Sc3ccccc32)CC1,inactive,–
C[C@@H](N)[C@@H](O)c1ccccc1,–,3.93% (inactive)
CCCCOCCOC(=O)c1cccnc1,–,-16.7% (inactive)
CC[N+](CC)(CC)CCOc1cccc(OCC[N+](CC)(CC)CC)c1OCC[N+](CC)(CC)CC,inactive,–
COC(=O)c1cccnc1,–,2% (inactive)

SMILES,outcome,"activity change, negative = cytotoxicity"
CC(C)(C)NCC(O)COc1ccccc1OCC1CCCO1 (stereo not drawn),inactive,–
CN1C(CSCC(F)(F)F)Nc2cc(Cl)c(S(N)(=O)=O)cc2S1(=O)=O (stereo not drawn),inactive,–
N#C[C@H]1C[C@H]2C[C@@H]2N1C(=O)[C@@H](N)C12CC3CC(CC(O)(C3)C1)C2,–,-11.5% (inactive)
CC(=O)OCC1=C(C(=O)O)N2C(=O)[C@@H](NC(=O)Cc3cccs3)[C@H]2SC1,inactive,–
C/C(=C(\CCO)SS/C(CCO)=C(\C)N(C=O)Cc1cnc(C)nc1N)N(C=O)Cc1cnc(C)nc1N,inactive,–
CCCCCCCN(CC)CCCC(O)c1ccc(NS(C)(=O)=O)cc1 (stereo not drawn),inactive,–
O=C(CCOCCOCCOCCOCCC(=O)Nc1c(I)cc(I)c(C(=O)O)c1I)Nc1c(I)cc(I)c(C(=O)O)c1I,–,-17% (inactive)
CCC(=O)c1c(O)cc(O)cc1O,inactive,–
CN(CC1(C)CCCO1)S(=O)(=O)c1ccc(Cl)c(S(N)(=O)=O)c1 (stereo not drawn),inactive,–
CC(C)=CCC1C(=O)N(c2ccccc2)N(c2ccccc2)C1=O,inactive,–
COCC(=O)Nc1c(I)c(C(=O)NCC(O)CO)c(I)c(C(=O)N(C)CC(O)CO)c1I (stereo not drawn),–,0.896% (inactive)
COC(=O)C1=C(C)NC(C)=C(C(=O)OCCc2ccc(N3CCN(C(c4ccccc4)c4ccccc4)CC3)cc2)C1c1cccc([N+](=O)[O-])c1 (stereo not drawn),inactive,–
NCC(=O)CCC(=O)O,inactive,–
CCCCCCCCCCCCCCCCO,inactive,–
C[C@]12CC[C@H]3[C@@H](CCC4=CC(=O)CC[C@@H]43)[C@@H]1CC[C@@H]2OC(=O)CCc1ccco1,inactive,–

# Assay: Primary qHTS for inhibitors of La Crosse Virus (LACV) - induced cell death in SH-SY5Y cells (AID 1508616; active means well fitted inhibition curve with a large enough effect;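 further: top concentration of the series differs between compounds; 0% = infected DMSO wells and 100% = uninfected DMSO wells; higher means more rescue of cells from virus-induced death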)
# Conditions: SH-SY5Y LACV cytopathicity rescue, ATP luminescence, 6 d; series mostly up to 4.29 µM; activity change: at the top concentration
# Method in brief: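 SH-SY5Y cells (6000/well) plated 24 h, then given compounds by pin transfer and LACV at 0.01 MOI for 6 days at 37C. Viability measured by ATPLite luminescence, normalized to infected DMSO and uninfected DMSO.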
row,SMILES,activity change
1,CCOP(=S)(OCC)Oc1ccc2c(C)c(Cl)c(=O)oc2c1,13.8% (inactive)
2,CC(C)(C)c1ccc(O)cc1,8.27% (inactive)
3,C[C@@H](N)[C@@H](O)c1ccccc1,-4.74% (inactive)
4,C[C@]12CC[C@H]3[C@@H](CCC4=CC(=O)CC[C@@H]43)[C@@H]1CC[C@@H]2OC(=O)CCc1ccco1,-7.55% (inactive)
